# Hits are enriched below; roughly 2.8% of the tested compounds scored in any of these assays.
# IDE inh = inhibits human insulin-degrading enzyme in HEK cells. P14735. FAbetaB cleavage, fluorescence polarization. inhibition, % at 5.59 µM. actives 0.41% (n = 320,000). AID 434962;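 active = percent inhibition above the average of all tested compounds plus 3 SD, set per screening campaign, cut at about 16% in these data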;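 also: IDE supplied by intact live HEK cells; FP after avidin binding of uncleaved biotin substrate so inhibition keeps polarization high; 0% = DMSO wells and 100% = 60 µM reference IDE inhibitor Ii1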
# Target sequence (P14735 whole entry, looked up): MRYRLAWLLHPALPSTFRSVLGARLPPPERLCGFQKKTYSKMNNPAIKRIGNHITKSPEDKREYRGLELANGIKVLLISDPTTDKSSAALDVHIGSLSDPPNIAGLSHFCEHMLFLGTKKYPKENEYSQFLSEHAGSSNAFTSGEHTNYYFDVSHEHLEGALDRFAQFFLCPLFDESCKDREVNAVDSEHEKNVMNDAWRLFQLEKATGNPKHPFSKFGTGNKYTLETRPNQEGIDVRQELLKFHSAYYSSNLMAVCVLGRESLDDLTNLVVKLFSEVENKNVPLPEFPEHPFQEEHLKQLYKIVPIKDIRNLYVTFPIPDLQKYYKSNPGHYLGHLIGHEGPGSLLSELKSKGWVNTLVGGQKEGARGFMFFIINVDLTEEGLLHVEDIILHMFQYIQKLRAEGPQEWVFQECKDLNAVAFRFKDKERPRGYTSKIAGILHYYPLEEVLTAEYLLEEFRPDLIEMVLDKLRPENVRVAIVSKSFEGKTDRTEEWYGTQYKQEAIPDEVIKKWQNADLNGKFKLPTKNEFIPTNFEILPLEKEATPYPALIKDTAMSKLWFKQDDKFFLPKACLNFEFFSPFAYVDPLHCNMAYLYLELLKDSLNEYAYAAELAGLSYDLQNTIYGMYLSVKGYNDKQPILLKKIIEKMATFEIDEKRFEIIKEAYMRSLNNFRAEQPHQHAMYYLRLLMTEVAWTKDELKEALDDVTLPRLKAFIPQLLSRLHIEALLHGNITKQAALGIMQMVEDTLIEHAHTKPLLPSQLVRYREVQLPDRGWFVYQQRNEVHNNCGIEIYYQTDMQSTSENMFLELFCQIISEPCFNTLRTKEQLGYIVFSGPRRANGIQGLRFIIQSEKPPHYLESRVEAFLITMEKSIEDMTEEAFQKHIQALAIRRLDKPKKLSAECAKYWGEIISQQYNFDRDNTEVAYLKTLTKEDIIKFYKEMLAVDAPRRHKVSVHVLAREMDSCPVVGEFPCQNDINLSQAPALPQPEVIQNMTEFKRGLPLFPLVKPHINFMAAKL
# PP1 inh = PP1-alpha (human) inhibition in PP5 counter-screen | actives 0.9% (n = 320,000) | inhibition, % at 6.7 µM | purified PP1alpha, OMFP fluorescence;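 active = inhibition above the mean inhibition of all tested compounds plus 3 SD, computed separately for each screening campaign, cut at about 15% in these data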
# PP5 inh = blocks human protein phosphatase 5 activity; actives 0.18% (n = 320,000); P53041; inhibition, % at 6.7 µM; purified PP5c, OMFP substrate fluorescence;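 active = inhibition above the campaign's mean inhibition across all tested compounds plus 3 SD, cut at about 9.5% in these data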;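 also: 0% = DMSO only and 100% = 100 µM cantharidin control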
# Exocytosis inh = lytic granule exocytosis inhibition | TALL-104 LAMP-1 surface exposure, flow cytometry; cells stimulated with thapsigargin and PMA | inhibition, % at 10 µM | actives 0.66% (n = 360,000) | AID 651702;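 active = inhibition above about 55%, limit read from the data; inconclusive = no clear call, values can overlap the other calls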
# IDE act = activators of human insulin-degrading enzyme in cells. actives 0.073% (n = 340,000). AID 493087. activation, % at 5.96 µM. HEK cells, FAbeta-B cleavage, fluorescence polarization; 0% vehicle, 100% cell-free pure enzyme wells;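 active = activation above the mean of all tested compounds plus 3 SD, set per screening campaign, cut at about 17% in these data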
# SKKanGAS inh = SKKanGAS growth inhibition; S. pyogenes SKKanGAS, kanamycin growth, BacTiter-Glo, 6 h; actives 1.3% (n = 300,000); AID 1662; inhibition, % at 7.5 µM;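 active = mean replicate score, as percent of positive control median, at least 50; inconclusive = mean below 50 but one replicate at or above 50; inactive = mean and every replicate below 50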;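 also: strain carries kanamycin resistance gene driven by streptokinase promoter and grows in 40 µg/ml kanamycin; loss of luminescence reflects streptokinase promoter inhibition or plain growth inhibition; 0% = median of DMSO wells and 100% = positive control at its reference dose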
# IDE cell inh cf = cellular human IDE inhibition, confirmation | shares compounds with IDE inh | HEK cells, FAbetaB cleavage, fluorescence polarization | inhibition, % at 5.59 µM | actives 51% (n = 1,200) | AID 435028;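 active = mean inhibition across triplicate wells above the cutoff set by the earlier primary insulin-degrading enzyme screen, cut at about 16% in these data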;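 also: 0% = DMSO wells and 100% = 60 µM reference IDE inhibitor Ii1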
# HEK cytotox = counter-screen for IDE inhibitors: cytotoxicity in HEK cells; HEK293 cytotoxicity, ATP luminescence; actives 28% (n = 1,200); shares compounds with IDE inh; inhibition, % at 5.59 µM; in the data active = inhibition above about 22%;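 also: 0% = vehicle wells and 100% = reference cytotoxic drug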
# Active calls of the source: *; ? = inconclusive; · = no result given.
SMILES,IDE inh,PP1 inh,PP5 inh,Exocytosis inh,IDE act,SKKanGAS inh,IDE cell inh cf,HEK cytotox
CC(=O)Nc1cc(N=Cc2ccc(O)cc2O)c(Cl)cc1Cl,17.9*,-0.1,3.2,17.6,-54.7,3.9,32.3*,11.2
Cc1nc2c(ccc3nc(NC(=O)c4ccc5c(c4)OCCO5)sc32)s1,18.8*,0.5,2.8,0.0,-21.4,33.7,5.6,31.3*
CCn1c(Cc2ccccc2)nnc1SCC(=O)N1CCCC1=O,-2.2,-6.1,-0.8,4.4,3.5,·,·,·
CCOc1cc(/C=C2\SC(=S)N(NS(=O)(=O)c3ccc(C)cc3)C2=O)ccc1O,35.1*,4.4,1.7,-0.6,-31.7,27.1,83.8*,9.4
COc1cc(C(=O)NCc2nnc(SCC(=O)NC3CCCC3)o2)cc(OC)c1OC,-1.0,1.3,3.4,-15.9,7.3,-6.6,·,·
Cc1cc[n+](C(C)C(=O)c2ccc(-c3ccccc3)cc2)cc1 (stereo not given),21.1*,-6.0,-1.7,0.0,-16.3,·,8.4,77.2*
CCOC(=O)Cn1nc(C)c(NC(=O)COc2ccccc2[N+](=O)[O-])c1C,0.1,-0.2,-0.4,-5.4,1.9,-1.6,·,·
CCOC(=O)c1c(C)[nH]c(C(=O)COC(=O)CNC(=O)c2ccccc2Cl)c1C,17.5*,2.1,2.1,2.6,2.4,0.2,0.9,12.8
O=C1c2cccc3c(N4CCCCC4)ccc(c23)C(=O)N1c1cccc(O)c1,124.4*,3.6,-3.4,21.7,-139.9,-6.8,152.9*,24.8*
O=C(c1ccsc1)N1CCCC(N2CCOCC2)C1 (stereo not given),6.1,-1.0,-1.3,-3.8,0.6,-4.4,·,·
O=C(Nc1ccc2oc(-c3ccncc3)nc2c1)c1ccc2c(c1)OCCO2,17.2*,14.7,2.6,3.7,-30.5,0.1,13.6,33.0*
CCC(=O)N1CCN(c2nc(-c3ccc(Cl)cc3)cs2)CC1,17.9*,-2.3,3.4,4.2,-15.2,2.3,9.8,18.6
Cc1ccc(/C=C2/Sc3ccc(C(=O)NCCN4CCOCC4)cc3NC2=O)cc1,2.8,-2.1,1.3,32.5,-2.2,-4.6,·,·
CC(C)CC(=O)NC(c1cccs1)c1ccc2cccnc2c1O (stereo not given),16.6*,5.9,-6.0,-1.7,-2.3,?,7.7,106.1*
CCOc1ccc(N=C2NC(=O)S/C2=C\c2ccc(Cl)cc2)cc1,3.1,0.3,-3.0,-0.1,3.4,4.2,·,·
Cn1cc(/C=C/c2cc[n+](C)cc2)c2cc(F)ccc21,31.3*,-1.5,4.4,-12.0,-24.8,7.5,75.3*,77.5*
CC1CN(CC(O)COCc2ccc3c(c2)OCO3)CC(C)O1 (stereo not given),-0.8,2.6,3.7,-17.6,-0.7,-7.2,·,·
Cn1cc(/C=C/c2cc[n+](C)cc2)c2cc(Cl)ccc21,38.2*,-0.8,1.1,-5.2,-11.6,-1.6,62.3*,80.9*
Cc1cccc(C(=O)NCC(=O)OC(C)C(=O)Nc2ccc(Cl)cn2)c1 (stereo not given),16.3*,-1.5,0.6,-0.5,1.0,-1.4,0.4,11.8
Cc1c(-c2cccc(Cl)c2)nc2ccccc2c1C(=O)OCC(=O)Nc1ccc2c(c1)OCO2,16.6*,-1.6,5.5,2.6,-4.2,38.1,0.4,22.7*
N#Cc1ccc(-c2cccnc2)nc1SCC(=O)c1ccccc1,23.4*,3.9,1.8,25.7,-40.8,-1.1,41.7*,17.8
C[C@@H](C(O)c1ccccc1)N(C)C(=O)CCc1ccccc1 (stereo not given in full),2.2,-2.4,2.9,-14.2,0.2,-0.6,·,·
CCN1C(=O)/C(=C/C=C2/CCCN2C)OC1=S,19.1*,0.1,3.7,0.1,-29.6,-1.0,26.5*,10.0
O=C(Nc1ccc(Cl)c(Cl)c1)c1cccc(S(=O)(=O)NCc2cccnc2)c1,9.0,6.1,1.4,14.3,1.5,-6.7,·,·
COc1ccc(CN(C)C(=O)COC(=O)c2cc([N+](=O)[O-])ccc2N2CCCC2)c(OC)c1OC,7.8,·,·,1.1,-1.2,·,·,·
SMILES,IDE inh,PP1 inh,PP5 inh,Exocytosis inh,IDE act,SKKanGAS inh,IDE cell inh cf,HEK cytotox
COC(=O)c1c(NS(=O)(=O)c2cccs2)sc2c1CCCC2,18.2*,2.3,2.1,0.3,3.4,2.2,5.8,10.3
Cc1c(-n2cc(C(=O)c3cc(Cl)ccc3O)cc(C#N)c2=O)c(=O)n(-c2ccccc2)n1C,17.2*,-1.4,0.4,2.5,-11.6,1.5,24.8*,3.5
CCOc1ccc2nc(NC(=O)Cn3cnc4c3c(=O)n(C)c(=O)n4C)sc2c1,19.5*,-1.9,-0.3,-2.7,-18.2,-14.5,-1.8,10.1
CCOc1ccccc1-n1c(SCC(=O)N2CCCc3ccccc32)nnc1-c1cccnc1,33.0*,-4.8,-0.3,1.2,-37.6,6.9,16.6*,15.8
CCCCN1C(=O)C2Cc3c([nH]c4ccccc34)CN2C1=S (stereo not given),30.3*,2.0,0.4,-4.4,-33.3,8.6,93.8*,12.9
c1ccc2sc(Nc3nc4cc5c(cc4s3)OCO5)nc2c1,0.6,-0.6,2.9,-1.7,1.5,-32.8,·,·
C/C(=N/NC(=O)c1ccncc1)c1cc2ccc(O)cc2oc1=O,20.8*,-11.4,-3.3,6.4,-17.4,·,25.9*,6.9
CN(C)c1ccc(/C=C(/NC(=O)c2ccccc2)C(=O)NCCN2CCOCC2)cc1,16.9*,1.2,1.2,-1.9,-1.3,2.4,10.1,5.5
O=C1S/C(=C\c2ccc(N3CCOCC3)o2)C(=O)N1Cc1ccc(F)cc1,6.8,0.8,0.8,31.7,-28.9,·,·,·
CC(C(=O)c1ccc(-c2ccccc2)cc1)[n+]1ccccc1 (stereo not given),5.2,1.2,0.8,-0.4,-3.4,0.9,·,·
CCOC(=O)/C(=C\C=C1/Sc2ccccc2N1CC)C(C)=O,123.0*,7.0,4.8,8.7,-103.2,-0.7,155.5*,22.6*
COc1ccc(OC)c2c1C(=O)C(Cl)=C(Cl)C2=O,21.5*,2.0,2.8,93.4*,-102.5,34.0,17.5*,124.6*
COc1ccc(/C(C)=N/NC(=O)CNC(=O)C(c2ccccc2)c2ccccc2)c(OC)c1,8.9,0.3,0.7,-1.0,-5.6,10.5,·,·
Cc1ccc(S(=O)(=O)C[C@@H]2OC[C@H](C(C)C)N2S(=O)(=O)c2ccc(C)cc2)cc1,·,·,·,-1.7,·,·,·,·
CC(=Nc1ccccc1)c1sc2ccccc2c1O,19.8*,0.8,1.9,-0.1,-43.0,-10.2,50.8*,11.9
CC(C)(C)NC(=O)C(c1cccc2ccccc12)n1c(=O)c(-c2cc3ccccc3[nH]2)nc2ccccc21 (stereo not given),·,·,·,5.7,·,·,·,·
COC(=O)C1=C(C)N(c2ccc(F)cc2)/C(=C/c2ccc(O)cc2)C1=O,19.5*,2.0,1.3,-0.8,-39.6,5.4,76.3*,12.1
Cc1c(OC(C)C(=O)NCc2ccccn2)ccc2c3c(c(=O)oc12)CCC3 (stereo not given),2.2,-1.1,1.0,-2.2,5.4,-2.4,·,·
O=C1C=CC(=O)C(C2=C3C(=O)N(CCc4ccccc4)CC(=O)N3CCC2)=C1,40.1*,-2.8,1.4,·,·,-4.4,10.3,123.8*
